Measurements taken from PubChem BioAssay (NCI).
About 83,000 compounds went through this panel and 20% of them were active in at least one assay; those are over-represented in the sample as a whole.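 Assay: single dose, 48 h. Readout: percent growth (0 = no net growth; negative = cell death). Active: <10.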 Unmarked numbers belong to inactive results. The source made the active and inactive calls.

Tests used:
Assay in all cases: NCI-60 one-dose screen, 48 h (100 = growth as untreated, 0 = no growth, -100 = all killed)
A549/ATCC NSCLC = conditions: 10 µM unless noted
DU-145 prostate = conditions: 10 µM unless noted
K-562 leukemia = conditions: 10 µM unless noted
UACC-257 melanoma = conditions: 10 µM unless noted
HT29 colon = conditions: 10 µM unless noted
SNB-75 CNS = conditions: 10 µM unless noted
SK-MEL-5 melanoma = conditions: 10 µM unless noted
UACC-62 melanoma = conditions: 10 µM unless noted
ACHN renal = conditions: 10 µM unless noted
A498 renal = conditions: 10 µM unless noted
HL-60(TB) leukemia = conditions: 10 µM unless noted
MOLT-4 leukemia = conditions: 10 µM
OVCAR-8 ovarian = conditions: 10 µM unless noted
OVCAR-5 ovarian = conditions: 10 µM unless noted
HS 578T breast = conditions: 10 µM unless noted
NCI/ADR-RES ovarian = conditions: 10 µM unless noted
T-47D breast = conditions: 10 µM unless noted
PC-3 prostate = conditions: 10 µM unless noted
SK-MEL-2 melanoma = conditions: 10 µM unless noted
RXF 393 renal = conditions: 10 µM unless noted

Structure (SMILES) | growth (A549/ATCC NSCLC) | growth (DU-145 prostate) | growth (K-562 leukemia) | growth (UACC-257 melanoma) | growth (HT29 colon) | growth (SNB-75 CNS) | growth (SK-MEL-5 melanoma) | growth (UACC-62 melanoma) | growth (ACHN renal) | growth (A498 renal) | growth (HL-60(TB) leukemia) | growth (MOLT-4 leukemia) | growth (OVCAR-8 ovarian) | growth (OVCAR-5 ovarian) | growth (HS 578T breast) | growth (NCI/ADR-RES ovarian) | growth (T-47D breast) | growth (PC-3 prostate) | growth (SK-MEL-2 melanoma) | growth (RXF 393 renal)
c1cnc2c(c1)ccc1ncccc12 | 107% | 107% | 99.8% | 96.6% | 109% | 97.8% | 104% | 94.6% | 90.7% | 207% | 93.6% | 100% | 94.4% | 148% | 159% | 78.4% | 111% |  |  | 
CCC(CC)(c1ccccc1)C(OC(N)=O)c1ccccc1 (stereo not drawn) | 76% | 98.4% | 66% | 85.8% | 87.7% | 74.8% | 89.5% |  | 87.4% | 79.2% | 96.1% | 80.2% | 92.5% | 111% | 88.2% | 79.9% | 82.2% | 72.3% | 79.2% | 
O=C1NC(=O)C(CN2C(=O)C3(c4ccccc42)[C@H](Cl)C(=O)N3c2ccccc2)C(=O)N1 (stereo partly drawn) | 77.3% | 102% | 65.5% |  | 98.3% | 52.7% | 78.6% |  | 88.7% | 105% | 85.4% | 62.5% | 92.3% | 84.6% | 71% | 86.7% | 38.1% | 83.6% | 76.6% | 65.5%
CCCCn1cc(C(=O)/C(C#N)=C/c2cc3ccccc3nc2Cl)c2cc(OC)ccc21 | 102% | 104% | 47.5% | 98.5% | 89.9% | 75.4% |  | 81.4% | 79% | 94.8% | 88.7% | 67.8% | 75.1% | 102% | 88.6% | 91.7% | 80.4% | 87.7% | 115% | 
C[C@]12CC[C@H](OC3OC(O)C(O)C(O)C3O)C=C1CCC1C2CC[C@]2(C)[C@@H](c3ccc(=O)oc3)CC[C@]12O (stereo partly drawn) | 102% | -100% (active) | -35.3% (active) | 112% | -84.5% (active) | -53.2% (active) | -96.3% (active) | -84.3% (active) |  | -23.3% (active) | -57.3% (active) | -39.3% (active) | 110% |  | 9.56% (active) | -71.2% (active) | -71.4% (active) | -12.2% (active) | -61.3% (active) | -24.3% (active)
CC[C@@H](C)/C=C(C)/C=C/C(=O)c1c(O)c(-c2ccc(O)cc2)cn(O)c1=O | 3.85% (active) | 15.5% | 12.1% | -29.8% (active) |  | 2.38% (active) | -75.6% (active) | -31.6% (active) | 0.29% (active) | 39.3% |  |  | 4.95% (active) |  | 48% | 1.53% (active) | 15.8% | 37.7% | 59.7% | 19.8%
Cc1ccccc1O | 100% | 120% | 119% | 106% | 110% |  | 106% | 107% | 103% | 129% | 110% | 107% | 103% | 121% | 132% | 100% | 94.9% | 96.4% | 109% | 102%
O=C1NC(=S)NC(=O)C1=Cc1ccccc1 | 101% | 122% |  | 115% | 139% | 85.7% | 98.7% | 106% | 100% |  |  | 115% | 110% | 100% | 95.9% | 97.7% | 93.4% | 96.3% | 196% | 115%
C[C@]12CCC(=O)CC1CC[C@@H]1C2CC[C@@]2(C)C1CC[C@@H]2OC(=O)CC[Se][Se]CCC(=O)O[C@H]1CCC2[C@@H]3CCC4CC(=O)CC[C@]4(C)C3CC[C@@]21C (stereo partly drawn) | 101% | 110% |  | 90.6% | 83.1% | 109% | 93.2% | 88.5% | 100% | 84.6% | 9.16% (active) | 90.1% | 94.2% | 102% | 52.9% | 92.9% | 86.5% | 89.4% | 98.4% | 81.7%
CC1(C)N=C(N)N=C(N)N1c1cccc(C(=O)Nc2cccc(S(=O)(=O)F)c2)c1 | 104% | 114% | 118% | 93.9% | 109% | 80.2% | 99.8% | 99% | -26% (active) | 73.9% | 103% | 112% | 100% | 89.4% | 92.7% | 104% | 84% | 97.1% | 114% | 92.2%
CC1=C(SCCC(=O)OCC(=O)NCCC[Te]c2ccccc2)C(=O)c2ccccc2C1=O | 0.0697% (active) | -6.6% (active) | 10.2% | 55.1% | 11.2% | 19.2% | -61.4% (active) | 2.51% (active) | 12.4% | -11.8% (active) | -2.74% (active) | 0.655% (active) | 5.76% (active) | -0.604% (active) | -16.9% (active) | -10.5% (active) | 18.9% | -9.1% (active) | -33.4% (active) | 25%
COc1ccc(/C=C\c2cc(OC)c(OC)c(OC)c2)cc1N/C=C\C(=O)c1c[nH]c2ccccc12 | 28.4% | 3.53% (active) | 13.7% | 78.2% | -3.93% (active) | 19.1% | -53.9% (active) | 31% | 15% | -13.6% (active) | -11.4% (active) | 14.4% | 21.4% | 18.8% | 37.5% | 0.644% (active) | 81.7% | 10.4% | 32.3% | 29.2%
CN1CC2CCC(C1)C2=O | 102% | 115% | 93.1% | 102% | 100% | 89.3% | 101% | 110% | 102% | 110% | 96.3% | 91.3% | 104% | 103% | 108% | 106% | 102% | 92.9% | 95.5% | 119%
CC(C)C1c2ccc(O)cc2Oc2nc(N)c(C#N)c(N)c21 (stereo not drawn) | 91.4% | 115% | 92.5% | 105% | 109% | 81.4% | 91% |  | 92.5% | 88.4% | 102% | 98.1% | 96.2% | 104% | 91.4% | 102% | 87.5% | 92.1% | 109% | 
ClCCN(CCCl)c1nc(Cl)c(C2CC(c3ccccc3)=NN2c2ccccc2)s1 (stereo not drawn) | 88.9% | 99.7% | 68.3% | 85.8% | 82.5% | 78.9% | 89.1% | 60.9% | 89.6% | 103% | 101% | 75.4% | 90.3% | 99.5% | 87.4% | 103% | 66.3% | 75.8% | 93.9% | 94.2%
CC(=O)C1C(=O)N(C)C(=O)N(C)C1=O | 96.1% | 111% | 108% | 98.6% | 102% | 92.1% | 99.7% | 110% | 95.4% | 83.2% | 104% | 104% | 109% | 99.7% | 107% | 113% | 106% | 94.9% | 108% | 107%
Cc1cc(C)nc(C)c1.[Cl][Hg][Cl] | 97.2% | 102% | 83.6% | 93.8% | 95.7% | 96% | 106% | 95% | 101% | 120% | 93.7% | 92% | 100% | 114% | 108% | 102% | 81.8% | 95.4% | 98.7% | 124%
